Measurements as given in PubChem BioAssay AID1970 (National Center for Advancing Translational Sciences (NCATS), 2009).
Inconclusive results are not listed. Activity calls are given as the source filed them. The call rests on the fitted dose curve; in most records, active means well fitted inhibition curve with a large enough effect; inconclusive means small, poorly fitted or top-dose-only effect; inactive means flat fitted curve, though single readings scatter.

What follows are compounds tested against Dual specificity protein kinase CLK4 (Homo sapiens) (UniProt Q9HAZ1) (assay: Confirmation Assay for Inhibitors of CDC-like Kinase 4 (Kinase-Glo Assay)). Conditions: recombinant Clk4, Kinase-Glo ATP depletion luminescence; series mostly up to 47.7 µM.
Sequence of Dual specificity protein kinase CLK4 (Homo sapiens) (Q9HAZ1 whole entry, looked up): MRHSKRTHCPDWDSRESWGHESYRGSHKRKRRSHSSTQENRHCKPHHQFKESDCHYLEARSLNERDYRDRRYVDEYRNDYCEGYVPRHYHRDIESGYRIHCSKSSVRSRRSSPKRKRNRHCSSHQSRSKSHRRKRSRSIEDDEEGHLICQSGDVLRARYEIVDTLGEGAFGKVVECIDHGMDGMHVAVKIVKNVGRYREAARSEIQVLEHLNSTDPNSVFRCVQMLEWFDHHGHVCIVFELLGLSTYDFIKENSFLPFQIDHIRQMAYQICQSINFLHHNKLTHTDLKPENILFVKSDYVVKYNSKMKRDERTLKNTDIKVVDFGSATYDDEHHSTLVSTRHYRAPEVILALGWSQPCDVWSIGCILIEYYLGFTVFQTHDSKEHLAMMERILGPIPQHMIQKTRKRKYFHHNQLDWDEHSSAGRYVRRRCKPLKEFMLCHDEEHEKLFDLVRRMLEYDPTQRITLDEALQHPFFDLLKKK
Procedure: NIH Molecular Libraries Probe Production Centers Network [MLPCN] NIH Chemical Genomics Center [NCGC] MLPCN Grant: 1R03MH084827-01 Assay Submitter (PI): Tom Misteli NCGC Assay Overview: Clk4 (Invitrogen, cat# PV3839) was assayed using ATP and the RS repeat peptide (AnaSpec cat # 61722) as substrates. Following the Clk4 reaction, the remaining ATP levels were detected using Promega Kinase-Glo technology wherein the remaining ATP from the kinase reaction is detected using Ultra-Glo luciferase and D-luciferin which generates a bioluminescence signal from the ATP.
NCGC Assay Protocol Summary: Two uL/well of substrate-buffer solution (100 uM RS peptide, 1 uM ATP, 25 mM Tris pH7.5, 10 mM MgCl2, 0.5 mM EGTA, 2.5 mM DTT, 0.01% Triton X-100 final concentration) was dispensed into 1536-well, assay plates (Greiner, solid white medium-binding plates) with Aurora Discovery BioRAPTR Flying Reagent Dispenser (FRD; Beckton-Dickenson). Using a Kalypsys pin tool equipped with a 1536-pin tool, 23 nL of compound solution was transferred to the assay plate. One uL/ well Clk4-buffer solution (25 nM Clk4, 25 mM Tris pH 7.5, 10 mM MgCl2, 0.5 mM EGTA, 2.5 mM DTT, 0.01% Triton X-100, final concentrations) was then added using the FRD yielding a total kinase reaction volume of 3 uL/ well. After 4.5 hours of room temperature incubation, 3 uL Kinase-Glo reagent was added for a final assay volume of 6 uL/ well. Luminescence was detected with the ViewLux plate reader (Perkin Elmer, Waltham, MA) after 5 min incubation using a 5 second exposure time and 2x binning.
With `Cc1cccc(-c2ccc3ncnc(NCc4cc(C)cs4)c3c2)c1` the Potency was 14100 nM (active). With `c1nc(NCc2ccc3c(c2)OCO3)c2cc(-c3ccoc3)ccc2n1` the Potency was 631 nM (active). For `Cc1nc(CN(C)c2ncnc3cc(-c4ccc5c(c4)OCO5)ccc23)cs1`, the Potency was 5330 nM (active). For `c1coc(CCNc2ncnc3ccc(-c4ccc5c(c4)OCO5)cc23)c1`, the Potency was 59.8 nM (active). For `c1cncc(CNc2ncnc3ccc(-c4cccnc4)cc23)c1`, the Potency was 7940 nM (active). With `Cc1cccc(CNc2ncnc3ccc(-c4cccc(Cl)c4)cc23)c1` the Potency was 14100 nM (active). In the case of `c1coc(-c2ccc3ncnc(NCc4cccs4)c3c2)c1`, the Potency was 823 nM (active). For `CC(Nc1ncnc2ccc(-c3ccc4c(c3)OCO4)cc12)c1ccco1` (stereo not given), the Potency was 119 nM (active). `Cn1ccc2cc(-c3ccc4ncnc(NCc5cccnc5)c4c3)ccc21` was tested, and the Potency was 12600 nM (active). For `COc1cccc(-c2ccc3ncnc(NCc4cccc(F)c4)c3c2)c1`, the Potency was 631 nM (active). With `CC(C)(C)CNc1ncnc2ccc(-c3ccc4c(c3)OCO4)cc12` the Potency was 32.4 nM (active). In the case of `Cc1nc(CNc2ncnc3ccc(-c4ccc5c(c4)OCO5)cc23)cs1`, the Potency was 47.5 nM (active). In the case of `Fc1cccc(CNc2ncnc3ccc(-c4ccccc4Cl)cc23)c1`, the Potency was 11200 nM (active). For `Cc1csc(CNc2ncnc3ccc(-c4ccc5c(c4)OCO5)cc23)n1`, the Potency was 37.7 nM (active). For `Cc1cccc(CNc2ncnc3ccc(-c4ccc5c(c4)OCO5)cc23)c1`, the Potency was 112 nM (active). For `Fc1cccc(CNc2ncnc3ccc(-c4cccc(Cl)c4)cc23)c1`, the Potency was 7080 nM (active). In the case of `c1nc(NCC2CCCO2)c2ccc(-c3ccc4c(c3)OCO4)cc2n1` (stereo not given), the Potency was 8440 nM (active). With `Cc1nc(CNc2ncnc3ccc(-c4oc(-c5ccccc5)nc4C)cc23)cs1` the Potency was 2320 nM (active). For `OCc1ccc(-c2ccc3ncnc(NCCc4cnc[nH]4)c3c2)o1`, the Potency was 733 nM (active). `CN(C)CCNc1ncnc2ccc(-c3ccc4c(c3)OCO4)cc12` was tested, and the Potency was 463 nM (active). For `c1csc(CNc2ncnc3ccc(-c4ccc5c(c4)OCCO5)cc23)c1`, the Potency was 112 nM (active). With `CN1CCCC1CCNc1ncnc2ccc(-c3ccc4c(c3)OCO4)cc12` (stereo not given) the Potency was 923 nM (active). `Cc1csc(CNc2ncnc3cc(-c4ccc5c(c4)OCO5)ccc23)n1` was tested, and the Potency was 8440 nM (active). For `Cc1occc1-c1ccc2ncnc(NCCc3cnc[nH]3)c2c1`, the Potency was 519 nM (active). With `Cc1cccc(CNc2ncnc3ccc(-c4cccc(C)c4)cc23)c1` the Potency was 8910 nM (active). In the case of `Cc1nc(C)c(-c2ccc3ncnc(NCCc4cnc[nH]4)c3c2)s1`, the Potency was 3680 nM (active). In the case of `Cc1nc(CNc2ncnc3ccc(-c4ccoc4)cc23)cs1`, the Potency was 232 nM (active). `c1c[nH]c(CNc2ncnc3ccc(-c4ccoc4)cc23)n1` was tested, and the Potency was 2920 nM (active). For `Cc1nc(CN(C)c2ncnc3ccc(-c4ccc5c(c4)OCO5)cc23)cs1`, the Potency was 33.6 nM (active). For `c1cncc(-c2ccc3ncnc(NCc4ccc5c(c4)OCO5)c3c2)c1`, the Potency was 6310 nM (active). In the case of `Cc1occc1-c1ccc2ncnc(NCc3ncc[nH]3)c2c1`, the Potency was 463 nM (active). In the case of `Cc1csc(CNc2ncnc3ccc(-c4ccco4)cc23)c1`, the Potency was “inactive”. `Cc1ccc(CNc2ncnc3cc(-c4ccc5c(c4)OCO5)ccc23)o1` was tested, and the Potency was 5980 nM (active). `COc1cccc(-c2ccc3ncnc(NCc4cccc(C)c4)c3c2)c1` was tested, and the Potency was 891 nM (active). In the case of `CN(Cc1cncn1C)c1ncnc2ccc(-c3ccc4c(c3)OCO4)cc12`, the Potency was 292 nM (active). With `c1cncc(CNc2ncnc3ccc(-c4ccco4)cc23)c1` the Potency was 6310 nM (active). For `Cc1csc(CNc2ncnc3ccc(-c4cccnc4)cc23)c1`, the Potency was 4470 nM (active). `c1nc(NCc2ccc3c(c2)OCO3)c2cc(-c3ccc4c(c3)OCCO4)ccc2n1` was tested, and the Potency was 2240 nM (active). With `c1cncc(CNc2ncnc3ccc(-c4ccc5c(c4)OCO5)cc23)c1` the Potency was 100 nM (active). In the case of `c1nc(NCC2CCOC2)c2cc(-c3ccc4c(c3)OCO4)ccc2n1` (stereo not given), the Potency was 58.2 nM (active).
